Measurements reported in PubChem BioAssay AID1817 (Sanford-Burnham Center for Chemical Genomics, 2009).
Several values for one entry are separate records, joined by “and”; a condition that tells them apart may be missing. Identical values can stand only once. Screen size: about 290,000 compounds; about 50 (0.02%) were called active. The sample holds actives, similar compounds and a random draw of the others, so the mix is not that of the screen. Results with a measured potency or affinity are listed apart. Unmarked numbers belong to inactive results.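 The calls were made as follows: active = displacement of at least 50% at 20 µM, with a fluorescence ratio check between 0.3 and a set limit; inactive = the rest.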

Molecular target: E3 ubiquitin-protein ligase SIAH1 (Homo sapiens) (UniProt Q8IUQ4)
Sequence (Q8IUQ4 whole entry, looked up): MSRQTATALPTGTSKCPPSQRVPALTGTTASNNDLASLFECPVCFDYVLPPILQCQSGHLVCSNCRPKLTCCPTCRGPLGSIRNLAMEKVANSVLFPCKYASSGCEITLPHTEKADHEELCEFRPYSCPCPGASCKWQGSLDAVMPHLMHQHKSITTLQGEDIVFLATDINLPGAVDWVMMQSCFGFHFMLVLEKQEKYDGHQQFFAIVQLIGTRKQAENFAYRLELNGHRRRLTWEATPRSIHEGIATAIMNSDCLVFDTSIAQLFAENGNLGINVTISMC
Assay: Siah-1 peptide-binding antagonists, primary screen, biochemical, fluorescence polarization, rhodamine-plectin, uHTS (AID 1817);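 also: plate controls were Siah plus tracer with DMSO for no effect and tracer alone without Siah for full effect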
Conditions: Siah-1 / rhodamine-plectin peptide fluorescence polarization; at 20 µM; hits give high values

SMILES | displacement
C=CCNC(=S)Nc1ccc2nsnc2c1 | 52.1% (active)
O=C(COC(=O)c1ccc2c(c1[N+](=O)[O-])C(=O)c1ccccc1C2=O)NC1CC1 | 76.3% (active)
C[C@@H](C[C@@H](O)[C@H](O)C(C)(C)O)[C@@H]1CC[C@]2(C)C3=CC[C@H]4C(C)(C)C(=O)CC[C@]4(C)[C@H]3CC[C@@]12C | 2.8%
O=C(O)c1ccc(NS(=O)(=O)c2ccc(C(=O)Nc3ccccc3)cc2)cc1 | -5.7%
CC1=C([N+](=O)[O-])C(c2ccccc2)NC(=O)N1 (stereo not given) | -5.5%
O=C(C1CCN(S(=O)(=O)c2ccc(F)cc2)CC1)N1CC=C(c2ccccc2)CC1 | 3%
Cc1nn(C)c(Oc2cccc(C(F)(F)F)c2)c1C=O | -3.5%
CCn1c(SC(C)C(=O)O)nnc1-c1cccnc1 (stereo not given) | -1.4%
Cc1ccc(/C=c2\s/c(=C(/C#N)C(=O)N3CCCC3)n(Cc3ccco3)c2=O)s1 | -3%
O=C(Nc1ccc(Nc2ccncc2)cc1)c1ccc(Nc2ccnc3ccc([N+](=O)[O-])cc23)cc1[N+](=O)[O-] | 17.2%
CCCc1nnc(NC(=O)C2CC(=O)N(CCc3ccc(F)cc3)C2)s1 (stereo not given) | 24.3%
COCCCNc1oc(-c2ccccc2Cl)nc1C#N | -5.3%
Cc1ccc(N(C)S(=O)(=O)c2cc3c(cc2C)NC(=O)CO3)cc1 | -1%
Cc1sc2cc(-c3cccc([N+](=O)[O-])c3)c(-c3cccc([N+](=O)[O-])c3)c[n+]2c1C | 5.1%
O=C(NN1C(=O)C2C3C=CC(C3)C2C1=O)c1ccncc1 (stereo not given) | 3.2%
CC(C)COC(=O)c1ccc2c(c1O)C(=O)c1ccccc1C2=O | 4.6%
O=[N+]([O-])c1cc(Cc2ccccc2)cc(C=Nc2ccc(N3CCOCC3)cc2)c1O | 50% (active)
CC1=C(C#N)c2nc(N)c(C#N)c(C)c2/C1=C\c1ccc(C)cc1 | -2.8%
O=c1cc2oc3cc(O)c(O)cc3c(-c3ccccc3O)c-2cc1O | 83.3% (active)
CCOC(=O)c1sc(=S)n(CC)c1N | -0.9%

SMILES | displacement
CN(CC(=O)Nc1cccc(F)c1)C(=O)c1ccc(-c2ccc(Cl)cc2)o1 | 4.6%
COc1ccc(OC)c(-c2c3cc(O)c(=O)cc-3oc3cc(O)c(O)cc23)c1 | 58.5%
Cc1oc2cc(O)ccc2c(=O)c1-c1ccccc1 | 8.8%
OCCNC(=S)Nc1ccc2nsnc2c1 | -1.1%
COc1ccc(CCn2c(N)c(C(=O)NCc3ccco3)c3nc4ccccc4nc32)cc1OC | -1.3%
Oc1ccc(/C=N/Nc2cccc3cccnc23)c(O)c1 | -3.9%
CCc1nc(Cl)c(C#N)c2c1CCCC2 | 3.8%
CCCCCCOc1ccc(N2C(=O)CC(N3CCN(CCN=CC4=C(O)CC(C)(C)CC4=O)CC3)C2=O)cc1 (stereo not given) | 1.8%
C=CCc1cccc2cc(C(=O)Nc3ccc(F)cc3)c(=O)oc12 | 5.1%
COCCNC(=O)/C(C#N)=C/c1ccc(OCc2ccc(F)cc2)cc1 | -1.7%
CCOC(=O)c1cccc(NC(=O)CSc2nnc(C)n2Cc2ccccc2)c1 | -0.6%
Cc1cccc(C)c1NC(=O)C1CCCN1S(=O)(=O)c1ccc2c(c1)n(C)c(=O)c(=O)n2C (stereo not given) | 2.2%
Cc1c2cc(O)c(=O)cc-2oc2cc(O)c(O)cc12 | 70.1% and 99.1%
O=C(O)Cn1c(=S)sc2ccccc21 | -2.4%
CC(C)(C)c1nnc(N/N=C/c2ccc(Br)cc2)n(N)c1=O | 7.3%
CCCn1c(=C(C#N)C#N)s/c(=C2\C=Cc3ccccc3N2CC)c1=O | 65.1% (active)
Nc1ccc(-c2c3ccc(=O)cc-3oc3cc(O)ccc23)cc1C(=O)O | 3%
O=C(CN1C(=O)N/C(=C\c2ccccc2OCc2ccc(C(=O)O)cc2)C1=O)Nc1ccc(F)cc1 | 1.1%
Cc1cccc(C(=O)NC(C(=O)Nc2nc(-c3ccccn3)cs2)C(C)C)c1 (stereo not given) | -2.5%
Cn1c(Cl)c(/C=N/OC(=O)c2ccccc2Cl)c2ccccc21 | -1.7%

SMILES | displacement
O=S(=O)(O)c1cccc(N=Nc2c(O)ccc3ccccc23)c1 | -4.3%
CC(C)(C)c1ccc(C(CC(=O)O)NC(=O)Cc2ccccc2)cc1 (stereo not given) | 1.2%
Cc1ccc(S(=O)(=O)N2CCN(c3cccc(C)c3)CC2)cc1 | 12.1%
Nc1c(C(=O)NCc2ccco2)c2nc3ccccc3nc2n1CCc1ccc(F)cc1 | 2.1%
COc1cc(OC)c(-c2c3cc(O)c(=O)cc-3oc3cc(O)c(O)cc23)cc1OC | 48%
O=C(NCc1ccccc1)c1cc(-c2cccs2)on1 | -1.2%
Cc1ccc(-n2ncc3c(NNC(=O)c4ccco4)ncnc32)cc1C | 3%
COc1ccccc1N(CC(=O)NCCSc1ccc(Cl)cc1)S(C)(=O)=O | -0.3%
CC(=O)Nc1ccc(N=Cc2c(O)c3ccccc3oc2=O)cc1 | 1.2%
COCCn1c(C)c(C(=O)O)sc1=S | 2.3%
O=C(NN1C(=O)C2C(C1=O)C1C=CC2C12CC2)c1ccncc1 (stereo not given) | 0.7%
Cc1cccc(C(=O)NNC(=O)c2ccc(S(=O)(=O)N3CCOCC3)cc2)c1 | -3.9%
CCCCNC1=CC(=O)C(=O)c2ccccc21 | 60% (active)
CC12CCC(C(=O)NCc3ccco3)(OC1=O)C2(C)C (stereo not given) | 1.5%
O=c1[nH]c(-c2ccccc2Cl)nc2c1sc(=S)n2-c1ccccc1 | 2.3%
CC(=O)Nc1cccc(Oc2ncccc2[N+](=O)[O-])c1 | -3%
O=C(NCc1ccc(F)cc1)c1cc(-c2cccs2)on1 | 3.6%
O=C(CNC(=O)c1ccccc1F)NC1CCN(Cc2ccccc2)CC1 | -3.7%
CCc1nnc(NS(=O)(=O)c2ccc(NC(=S)NC(=O)/C=C/c3cccs3)cc2)s1 | 15.5%
COc1ccc(OCC(O)CNC(=O)c2ccccc2C(=O)O)cc1 (stereo not given) | 8.1%
